# Measured values as given in PubChem BioAssay (EPA / NIEHS).
# Where “and” joins values, the source holds several entries; their conditions need not be identical. Equal entries are not always repeated. Calls of active or inactive are those of the source. Rule for the calls: active = hit-call score of the fitted dose curve at least 0.9, where 1 is the maximum; inactive = score below 0.9.
# Read-out: Interleukin-8 (IL8), CXCL8 (gene 3576)
# Test: BSK_BF4T_IL8: BioMAP Diversity Plus: BF4T Assay for Interleukin-8 (IL8) Biomarker Activity (AID 2284263)
# Conditions: primary human bronchial epithelial cells with fibroblasts
# Method in brief: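 Human bronchial epithelial cells with dermal fibroblasts co-culture; IL-8 measured by ELISA 24 hours after dosing, fitted vs DMSO. Cytotoxicity tracked in parallel cultures by SRB total-protein staining.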
SMILES,outcome,AC50
Cc1ccc(S(=O)(=O)OCC(F)(F)C(F)(F)C(F)(F)C(F)(F)C(F)(F)C(F)F)cc1,inactive,
N=C(N)C(F)(F)C(F)(F)C(F)(F)C(F)(F)C(F)(F)C(F)(F)C(F)(F)F,inactive,
FC(F)(F)C(F)(F)CNCC(F)(F)C(F)(F)F,inactive,
FC(F)(F)C(F)(F)C(F)(F)C(F)(F)C(F)(F)C(F)(F)CC1CO1 (stereo unspecified),inactive,
OCCCC(F)(F)C(F)(F)C(F)(F)F,inactive,
FC(F)(I)C(F)(F)C(F)(F)C(F)(F)I,,45.6 µM (active) and 51 µM (active) and 55.6 µM (active)
OCCCC(F)(F)C(F)(F)C(F)(F)C(F)(F)C(F)(F)C(F)(F)C(F)(F)F,,40.5 µM (active) and 45.3 µM (active)
FC1CC(F)(F)C(F)(F)C1(F)F (stereo unspecified),inactive,

# Read-out: Interleukin-1 alpha (IL1a), IL1A (gene 3552)
# Test: BSK_BF4T_IL1a: BioMAP Diversity Plus: BF4T Assay for Interleukin-1 alpha (IL1a) Biomarker Activity (AID 2284264)
# Conditions: primary human bronchial epithelial cells with fibroblasts
# Method in brief: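 ELISA read-out of IL-1α from bronchial epithelial cell/dermal fibroblast co-cultures 24 h after compound addition. Increases scored against DMSO negative control. Cytotoxicity monitored by sulforhodamine B staining of parallel cultures.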
SMILES,outcome,AC50
CC(C)(C)C(=O)CC(=O)C(F)(F)C(F)(F)C(F)(F)F,inactive,
O=C(O)C(F)(F)C(F)(F)OC(F)(F)F,inactive,
OCC(F)(F)C(F)(F)C(F)(F)C(F)(F)C(F)(F)C(F)(F)F,inactive,
FC(F)(F)C(F)(F)C(F)(F)C(F)(F)C(F)(F)C(F)(F)C(F)(F)Br,inactive,
C=C(C)C(=O)OCC(F)(F)C(F)(F)C(F)(F)F,inactive,
OCC(F)(F)C(F)(F)C(F)(F)C(F)(F)C(F)(F)C(F)F,inactive,
C=CC(F)(F)C(F)(F)C(F)(F)C(F)(F)C(F)(F)C(F)(F)C(F)(F)C(F)(F)F,inactive,
Cc1ccc(S(=O)(=O)OCC(F)(F)C(F)(F)C(F)(F)C(F)(F)C(F)(F)C(F)F)cc1,inactive,
N=C(N)C(F)(F)C(F)(F)C(F)(F)C(F)(F)C(F)(F)C(F)(F)C(F)(F)F,inactive,
CCO[Si](CCC(F)(F)C(F)(F)C(F)(F)C(F)(F)C(F)(F)C(F)(F)F)(OCC)OCC,inactive,
FC(F)(F)C(F)(F)CNCC(F)(F)C(F)(F)F,inactive,
C=CC(=O)OCC(F)(F)C(F)(F)C(F)(F)C(F)(F)COC(=O)C=C,,30 µM (active) and 46.8 µM (active)
FC(F)(F)C(F)(F)C(F)(F)C(F)(F)C(F)(F)C(F)(F)CC1CO1 (stereo unspecified),inactive,
OCCCC(F)(F)C(F)(F)C(F)(F)F,inactive,
O=C(Cl)C(F)(F)C(F)(F)C(F)(F)C(F)(F)C(F)(F)C(F)(F)C(F)(F)C(F)(F)F,,45.4 µM (active) and 45.6 µM (active) and 56.8 µM (active)
O=C(O)C(F)(F)C(F)(F)C(F)(F)C(F)(F)C(F)(F)C(F)(F)C(F)(F)C(F)(F)Cl,,45.2 µM (active) and 44 µM (active)
FC(F)(F)C(F)(F)C(F)(F)C(F)(F)C(F)(F)CCI,inactive,

SMILES,outcome,AC50
O=C(O)C(F)(F)C(F)(F)C(F)(F)C(F)(F)C(F)(F)C(F)(F)C(F)(F)C(F)(F)C(F)(F)C(F)F,,38.8 µM (active) and 20.5 µM (active)
O=P(O)(O)OCCC(F)(F)C(F)(F)C(F)(F)C(F)(F)C(F)(F)C(F)(F)F,inactive,
FC(F)(Br)C(F)(F)C(F)(F)C(F)(F)C(F)(F)C(F)(F)Br,inactive,
OCC(F)(F)C(F)(F)C(F)(F)F,inactive,
O=C(O)C(F)(F)C(F)(F)C(F)(F)C(F)(F)C(F)(F)C(F)(F)C(F)(F)C(F)(F)C(F)(F)C(F)(F)C(F)(F)C(F)(F)F,inactive,
O=S(=O)(OCC(F)F)C(F)(F)F,inactive,
FC(F)(F)C(F)(F)C(F)(F)CI,inactive,
FC(F)(I)C(F)(F)C(F)(F)C(F)(F)I,,55.2 µM (active) and 45.6 µM (active) and 47.3 µM (active)
FC(F)(F)C(F)(F)C(F)(F)C(F)(F)C(F)(F)C(F)(F)C(F)(F)I,inactive,
OCCCC(F)(F)C(F)(F)C(F)(F)C(F)(F)C(F)(F)C(F)(F)C(F)(F)F,,51.6 µM (active) and 55.4 µM (active)
COC(=O)CCC(F)(F)C(F)(F)C(F)(F)C(F)(F)F,inactive,
OCC(F)(F)C(F)(F)C(F)(F)C(F)F,inactive,
FC1CC(F)(F)C(F)(F)C1(F)F (stereo unspecified),inactive,
O=C(O)C(F)(F)C(F)(F)C(F)(F)C(F)(F)F,inactive,
O=S(=O)(O)C(F)(F)C(F)(F)C(F)(F)C(F)(F)C(F)(F)C(F)(F)C(F)(F)F,inactive,
O=C(CC(=O)C(F)(F)C(F)(F)F)C(F)(F)F,inactive,
